The structures appear in SMILES notation. Records with an inconclusive call do not appear. Where a call stands in place of a potency, no number is given. Activity calls are given as the source filed them. Calls follow the shape of the dose curve; as a rule, active = well fitted curve in the direction sought with a large enough effect; inconclusive = small, poorly fitted or top-dose-only effect, or another doubt; inactive = no such curve, though single readings can be large; an effect the other way counts as inactive or inconclusive.

Here are results for 35 molecules from PubChem BioAssay (NCATS).

One assay in a line: qHTS of pediatric cancer cell lines to identify multiple opportunities for drug repurposing: Primary screen for U-2 OS cells (AID 1347096). Also: nearly all actives have a fitted effect of over 50% in size. The settings on record: U-2 OS viability, CellTiter-Glo luminescence, 48 h; series mostly up to 46 µM. In a few lines: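 Cells (500-1,000/well) in growth media were settled 5 h at 37 degrees C, then given compounds for 48 h. Viability was read as CellTiter-Glo luminescence. Primary runs used MIPE at 11 points (0.78 nM-46 µM) and NPC at 8 points (0.59 nM-46 µM); follow-ups used 11 points.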
Background: In qHTS, concentration-response curves come from the screen itself.
As to `N/C(=N\N=C\c1ccc(Cl)cc1)N/N=C/c1ccc(Cl)cc1`, the Potency entry was “inactive”.

In the case of `O=C1OC2(c3ccccc31)c1cc(Br)c(O)c(Br)c1Oc1c2cc(Br)c(O)c1Br`, the Potency entry was “inactive”.

On to `COc1ccc(C(=O)c2ccccc2O)c(O)c1`, for which the Potency entry is “inactive”.

With `Nc1nc(Cl)nc2c1ncn2[C@@H]1O[C@H](CO)[C@@H](O)[C@@H]1F`, the Potency entry was “inactive”.

As to `CCc1oc2ccccc2c1C(=O)c1cc(I)c(O)c(I)c1`, the Potency result was “inactive”.

In the case of `CCOC(=O)[C@@](C)(N)Cc1ccc(O)c(O)c1`, the Potency entry is “inactive”.

As to `CC(C)=CCOc1ccc(/C=C/C(=O)c2ccc(OCC=C(C)C)cc2OCC(=O)O)cc1`, the Potency entry is “inactive”.

Take `CN1CCN(CCC(=O)N2c3ccccc3Sc3ccc(C(F)(F)F)cc32)CC1`: the Potency entry is “inactive”.

For `NC(=O)n1c(O)c(C(=O)c2cccs2)c2cc(Cl)ccc21`, the Potency result was “inactive”.

As to `C#C[C@]1(OC(C)=O)CC[C@H]2[C@@H]3CCC4=C/C(=N/O)CC[C@@H]4[C@H]3CC[C@@]21CC`, the Potency entry is “inactive”.

Consider `CCc1ccc(C(=O)C(C)CN2CCCCC2)cc1` (stereo not drawn), for which the Potency result was “inactive”.

Regarding `CCCCc1cc2ccccc2c(OCCN(C)C)n1`, the Potency entry is “inactive”.

For `CC1(COc2ccc(CC3SC(=O)NC3=O)cc2)CCCCC1` (stereo not drawn), the Potency entry is “inactive”.

Turning to `C#C[C@]1(O)CC[C@H]2[C@@H]3CCC4=Cc5oncc5C[C@]4(C)[C@H]3CC[C@@]21C`, the Potency entry is “inactive”.

As to `CNCCCCOc1ccccc1Cc1ccccc1`, the Potency result was “inactive”.

As to `C[C@]12CCC(=O)C=C1C=C[C@@H]1[C@@H]2CC[C@@]2(C)[C@H]1CC[C@@]21CCC(=O)O1`, the Potency result was “inactive”.

On to `O=C(Nc1ccccc1)OCC(CN1CCCCC1)OC(=O)Nc1ccccc1` (stereo not drawn), for which the Potency entry is “inactive”.

A short description of the next assay: qHTS of pediatric cancer cell lines to identify multiple opportunities for drug repurposing: Primary screen for Saos-2 cells (AID 1347097). Also: nearly all actives have a fitted effect of over 40% in size. Also: potency is read from the fitted curve at half-maximal effect. Particulars: Saos-2 viability, CellTiter-Glo ATP luminescence, 48 h; series mostly up to 46 µM. An outline of the steps:
(§1)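 Viability was measured as metabolically active cells after 48 hours of treatment, read by CellTiter-Glo luminescence. Compounds were tested at multiple final concentrations, giving concentration-response curves.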
As for `O=C(CCCN1CC=C(n2c(=O)[nH]c3ccccc32)CC1)c1ccc(F)cc1`, the Potency entry is “inactive”.

As to `O=C(Oc1cccc2cccnc12)c1ccccc1`, the Potency is 15 µM (active).

`Oc1c(Cl)cc(Cl)c(Cl)c1Cc1c(O)c(Cl)cc(Cl)c1Cl`: the Potency is 5.96 µM (active).

Turning to `CCCCCCCCCCCCCC[N+](C)(C)Cc1ccccc1`, the Potency is 23.7 µM (active).

Consider `O[C@@H](c1cc(C(F)(F)F)nc2c(C(F)(F)F)cccc12)[C@H]1CCCCN1`, for which the Potency was 21.1 µM (active).

Consider `CC[C@H](c1ccc(O)cc1)[C@@H](CC)c1ccc(O)cc1`, for which the Potency is 23.7 µM (active).

With `CCCCCCCCNC(C)C(O)c1ccc(SC(C)C)cc1` (stereo not drawn), the Potency was 23.7 µM (active).

Turning to `Oc1ccc(Cl)cc1Cc1cc(Cl)ccc1O`, the Potency is 8.41 µM (active).

For the molecule `CCCCNc1ccc(C(=O)OCCOCCOCCOCCOCCOCCOCCOCCOCCOC)cc1`, the Potency entry was “inactive”.

The next assay in a line: qHTS of pediatric cancer cell lines to identify multiple opportunities for drug repurposing: Primary screen for SK-N-SH cells (AID 1347098). Also: nearly all actives have a fitted effect of over 65% in size. Also: potency is read from the fitted curve at half-maximal effect. The settings on record: SK-N-SH viability, CellTiter-Glo luminescence, 48 h; series mostly up to 57 µM. In a few lines:
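Cells (500-1,000/well) rested 5 h, then received compounds for 48 h; metabolically active cells were measured by CellTiter-Glo luminescence. Final concentrations spanned up to 46 µM (MIPE, 11-point) or 0.59 nM-46 µM (NPC, 8-point) in primary screens, 11-point in follow-ups.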
In the case of `O=C(CCCN1CC=C(n2c(=O)[nH]c3ccccc32)CC1)c1ccc(F)cc1`, the Potency result was “inactive”.

`Oc1c(Cl)cc(Cl)c(Cl)c1Cc1c(O)c(Cl)cc(Cl)c1Cl`: the Potency was 12.2 µM (active).

In the case of `CCc1oc2ccccc2c1C(=O)c1cc(I)c(O)c(I)c1`, the Potency entry is “inactive”.

With `CCN(CC)CCNc1ccc(CO)c2sc3ccccc3c(=O)c12`, the Potency was 17.2 µM (active).

As for `CCCCCCCCCCCCCC[N+](C)(C)Cc1ccccc1`, the Potency is 30.7 µM (active).

In the case of `O[C@@H](c1cc(C(F)(F)F)nc2c(C(F)(F)F)cccc12)[C@H]1CCCCN1`, the Potency was 30.7 µM (active).

On to `CC[C@H](c1ccc(O)cc1)[C@@H](CC)c1ccc(O)cc1`, for which the Potency was 19.4 µM (active).

For `CCCCCCCCNC(C)C(O)c1ccc(SC(C)C)cc1` (stereo not drawn), the Potency was 15.4 µM (active).

Consider `CN1CCN(CCC(=O)N2c3ccccc3Sc3ccc(C(F)(F)F)cc32)CC1`, for which the Potency was 9.7 µM (active).

For `NC(N)=NN=C(/C=C/c1ccc([N+](=O)[O-])o1)/C=C/c1ccc([N+](=O)[O-])o1`, the Potency was 3.86 µM (active).

As to `Oc1ccc(Cl)cc1Cc1cc(Cl)ccc1O`, the Potency is 17.2 µM (active).

For `CCCCCN=C(N)N/N=C/c1c[nH]c2ccc(OC)cc12`, the Potency was 4.33 µM (active).

`CCCCNc1ccc(C(=O)OCCOCCOCCOCCOCCOCCOCCOCCOCCOC)cc1`: the Potency entry was “inactive”.

As for `COc1ccc(C(Cl)=C(c2ccc(OC)cc2)c2ccc(OC)cc2)cc1`, the Potency result was “inactive”.

As for `C#C[C@]1(O)CC[C@H]2[C@@H]3CCC4=Cc5oncc5C[C@]4(C)[C@H]3CC[C@@]21C`, the Potency result is “inactive”.

For `O=C(Nc1ncc([N+](=O)[O-])s1)c1cccs1`, the Potency was 24.4 µM (active).

With `C[C@H]1O[C@@H](O[C@H]2CC[C@@]3(C)[C@H](CC[C@@H]4[C@@H]3C[C@@H](O)[C@]3(C)[C@@H](C5=CC(=O)OC5)CC[C@]43O)C2)C[C@H](O)[C@@H]1O[C@H]1C[C@H](O)[C@H](O[C@H]2C[C@H](O)[C@H](O[C@@H]3O[C@H](CO)[C@@H](O)[C@H](O)[C@H]3O)[C@@H](C)O2)[C@@H](C)O1`, the Potency was 0.386 µM (active).

Turning to `CNCCCCOc1ccccc1Cc1ccccc1`, the Potency is 24.4 µM (active).

Turning to `C[C@]12CCC(=O)C=C1C=C[C@@H]1[C@@H]2CC[C@@]2(C)[C@H]1CC[C@@]21CCC(=O)O1`, the Potency result was “inactive”.

Another assay is described as follows: qHTS of pediatric cancer cell lines to identify multiple opportunities for drug repurposing: Primary screen for NB1643 cells (AID 1347099). Also: nearly all actives have a fitted effect of over 50% in size. Also: potency is read from the fitted curve at half-maximal effect. The settings on record: NB1643 neuroblastoma viability, CellTiter-Glo luminescence, 48 h; series mostly up to 46 µM. In a few lines: as §1
In the case of `Cc1ccc2c(Br)cc(Br)c(O)c2n1`, the Potency was 15 µM (active).

With `CO[C@H]1C=CO[C@@]2(C)Oc3c(C)c(O)c4c(O)c(c(/C=N/N5CCN(C)CC5)c(O)c4c3C2=O)NC(=O)/C(C)=C\C=C[C@H](C)[C@H](O)[C@@H](C)[C@@H](O)[C@@H](C)[C@H](OC(C)=O)[C@@H]1C`, the Potency result was “inactive”.

As for `O=C(CCCN1CC=C(n2c(=O)[nH]c3ccccc32)CC1)c1ccc(F)cc1`, the Potency was 26.6 µM (active).

As to `N/C(=N\N=C\c1ccc(Cl)cc1)N/N=C/c1ccc(Cl)cc1`, the Potency result is “inactive”.

`Oc1c(Cl)cc(Cl)c(Cl)c1Cc1c(O)c(Cl)cc(Cl)c1Cl`: the Potency was 5.96 µM (active).

For `COc1ccc(C(=O)c2ccccc2O)c(O)c1`, the Potency entry was “inactive”.

As to `CCOC(=O)[C@@](C)(N)Cc1ccc(O)c(O)c1`, the Potency is 23.7 µM (active).

With `CCN(CC)CCNc1ccc(CO)c2sc3ccccc3c(=O)c12`, the Potency is 16.8 µM (active).

Take `CCc1nn(CCCN2CCN(c3cccc(Cl)c3)CC2)c(=O)n1CCOc1ccccc1`: the Potency entry is “inactive”.

For the molecule `CC(C)=CCOc1ccc(/C=C/C(=O)c2ccc(OCC=C(C)C)cc2OCC(=O)O)cc1`, the Potency is 23.7 µM (active).

For the molecule `NC(N)=NN=C(/C=C/c1ccc([N+](=O)[O-])o1)/C=C/c1ccc([N+](=O)[O-])o1`, the Potency was 15 µM (active).

In the case of `Oc1ccc(Cl)cc1Cc1cc(Cl)ccc1O`, the Potency was 9.44 µM (active).

In the case of `CCCCNc1ccc(C(=O)OCCOCCOCCOCCOCCOCCOCCOCCOCCOC)cc1`, the Potency entry was “inactive”.

Consider `CCc1ccc(C(=O)C(C)CN2CCCCC2)cc1` (stereo not drawn), for which the Potency entry was “inactive”.

As for `CCCCc1cc2ccccc2c(OCCN(C)C)n1`, the Potency result is “inactive”.

Take `CC1(COc2ccc(CC3SC(=O)NC3=O)cc2)CCCCC1` (stereo not drawn): the Potency entry is “inactive”.

Take `O=C(Nc1ncc([N+](=O)[O-])s1)c1cccs1`: the Potency was 23.7 µM (active).

Take `C[C@H]1O[C@@H](O[C@H]2CC[C@@]3(C)[C@H](CC[C@@H]4[C@@H]3C[C@@H](O)[C@]3(C)[C@@H](C5=CC(=O)OC5)CC[C@]43O)C2)C[C@H](O)[C@@H]1O[C@H]1C[C@H](O)[C@H](O[C@H]2C[C@H](O)[C@H](O[C@@H]3O[C@H](CO)[C@@H](O)[C@H](O)[C@H]3O)[C@@H](C)O2)[C@@H](C)O1`: the Potency is 0.668 µM (active).
